From PubChem BioAssay (NCI)
Compounds without any hit were thinned out: in the full panel of roughly 83,000, 20% have a hit.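 Testing used 96-well plates and a 48-hour single-concentration exposure. Example: -40 means 40% of the starting cells died.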 Unmarked numbers belong to inactive results. Activity calls are given as the source filed them. Rule for the calls: active = growth percent below 10; inactive = the rest.

Test system: OVCAR-3 ovarian
Experiment: NCI-60 one-dose screen, 48 h (100 = growth as untreated, 0 = no growth, -100 = all killed)
Details: 10 µM

Compared with O=S(=O)(Nc1ncccn1)c1ccc(-n2c(-c3ccccc3)nc(-c3ccccc3)c2-c2ccccc2)cc1, N#Cc1c(-c2ccc(Cl)cc2)cc(-c2ccccc2)nc1OCc1ccccc1 is lower in growth: 113% for the first, 97.9% for the second.

Compared with COc1ccc(-c2cc(-c3cc(C(=O)c4ccccc4)n4ccc(C)cc34)nc(N)c2C#N)cc1, COc1ccc(-c2cc(-c3cc(C(=O)c4ccc(Br)cc4)n4ccc(C)cc34)nc(N)c2C#N)cc1 is higher in growth: 60.5% for the first, 108% for the second.

Compared with N#Cc1ccc(NC(=O)CSc2ccc(-c3ccc(Br)cc3)nn2)cc1, CC(=O)Nc1ccc(-n2cnc3cc(-c4ccc(NS(C)(=O)=O)cc4)ccc32)cc1 is lower in growth: 76.6% for the first, 63.1% for the second.

Compared with CCCn1c(O)c(N=Nc2nc(-c3cc4ccccc4oc3=O)cs2)c2cc(Br)ccc21, Cc1ccc(-c2cc(C(=O)N=Nc3c(O)[nH]c4ccc(Br)cc34)c3ccccc3n2)cc1 is lower in growth: 100% for the first, 79.2% for the second.

Going from COc1cc2oc(-c3cccc(C(=O)Nc4ccc(Cl)cc4)c3)cc(=O)c2c(OCCNC(=O)CNC(=O)OC(C)(C)C)c1OC to COc1cc(NC(=O)CSc2nnc(-c3ccc4nc(-c5ccc(Cl)cc5)[nH]c4c3)o2)cc(OC)c1OC, the growth falls from 98.3% to 71.8%.

First: CCCCOc1ccc(Nc2nc3ccccc3nc2Nc2ccc(OCCCC)cc2)cc1
Second: COc1ccc2[nH]c(=O)c(CSc3ccc(Nc4nccc(-c5ccc(Cl)cc5)n4)cc3)cc2c1
The growth of the first is lower: 68.9% for the first, 116% for the second.

First: CCOC(=O)CNC(=O)CN(Cc1ccccc1)C(=O)[C@@]1(C)CCC[C@]2(C)[C@H]3C[C@H]4C(C(C)C)=C[C@]3(CC[C@H]21)[C@@H]1C(=O)OC(=O)[C@@H]14
Second: CCOC(=O)C1=C(N)N(c2ccccc2)C2=C(C(=O)CC(C)(C)C2)C1c1ccccc1OC (configuration not stated)
The growth of the first is lower: 44.1% for the first, 112% for the second.

First: COc1cc(C2CC(c3ccc(C)cc3)=Nc3c(N)nc(N)nc3N2)ccc1Oc1nc(Nc2ccc(F)cc2)nc(N(C)C)n1 (configuration not stated)
Second: COc1ccc(OC)c(/C=N/NC(=O)c2ccc3nc(-c4ccc(Cl)cc4)[nH]c3c2)c1
The growth of the first is lower: 56.2% for the first, 89.2% for the second.

Going from CC1=N/C(=C\c2ccc(N(C)C)cc2)C(=O)N1CCc1ccc(S(N)(=O)=O)cc1 to CC(=O)NS(=O)(=O)c1ccc(NC(=O)CSC2=NC(c3ccccc3)C(C(C)=O)=C(C)N2)cc1 (configuration not stated), the growth rises from 109% to 133%.

Going from COc1ccccc1C(=O)NNC(=O)CSc1nc2c(c(=O)[nH]1)CCCC2 to COc1ccc(/C(CSc2nnc(-c3c[nH]c4ccccc34)n2-c2ccccc2)=N/O)cc1, the growth falls from 102% to 30.5%.

Compared with C=C1CCC2C3(C)COC(c4cccc(F)c4)OC3CCC2(C)C1CC(O)C1=CCOC1=O (configuration not stated), COC(=O)c1c(C(=O)OC)c2n(c1C)[C@@H]([C@@H](C)[C@H]1CC[C@H]3[C@@H]4CCC5=CC(=O)CC[C@]5(C)[C@H]4CC[C@]13C)SC2 is lower in growth: 62.1% for the first, 51.4% for the second.

First: Nc1nnc(-c2c[nH]c3ccc(F)cc23)c(-c2c[nH]c3ncccc23)n1
Second: C/C(=N\NC(N)=S)c1ccc(Nc2nc(SC(C)C)nc(-c3ccccc3)c2C#N)cc1
The growth of the first is lower: 59.3% for the first, 67.3% for the second.

First: COC1=C[C@@]23CCC(=O)N2CCc2cc4c(cc2[C@H]3[C@H]1OC(=O)C(C)(C)O)OCO4
Second: C/C(=N\N=C\c1ccc(Cl)c([N+](=O)[O-])c1)c1ccc2c(c1)Nc1ccccc1S2
The growth of the first is higher: 106% for the first, 27.5% for the second.

Compared with Nc1nc(-c2ccccc2)cs1, O=c1cc(-c2ccccc2)oc2cc(OCCCCNCc3ccccc3)cc(O)c12 is higher in growth: 44.6% for the first, 64.3% for the second.

With O=C(NO)c1ccc(CNC(=O)[C@H]2Cc3c([nH]c4ccccc34)[C@H](c3ccc(Cl)cc3)N2)cc1 the growth was 7.44% (active).
With N#Cc1c(NC(=O)c2ccc(C(F)(F)F)c(Cl)c2)sc2c1CCC(=O)C2 the growth was -57% (active).
For O=C(Cc1ccc2c(c1)CN(C1CCC(=O)NC1=O)C2=O)NCc1cccc2ccccc12 (configuration not stated), the growth was -22.3% (active).
With O=C(NCCCCCCCCCC[P+](c1ccccc1)(c1ccccc1)c1ccccc1)c1ccc(-n2nc(-c3ccccc3O)nc2-c2ccccc2O)cc1 the growth was -14.1% (active).
With COc1cccc2nc(Nc3cccc(NC(=O)c4ccc(CN5CCCN(C)CC5)c(C(F)(F)F)c4)c3)ccc12 the growth was -58.6% (active).
For CC(=O)Nc1ccc(-c2cn(-c3cccc(C(=O)Nc4ccc(Cl)c(C(F)(F)F)c4)c3)nn2)cn1, the growth was -75.9% (active).
Cc1cc(C(F)(F)F)ccc1C(=O)Nc1sc2c(c1C#N)CCC(=O)C2 was tested, and the growth was -48.2% (active).
C=C1CCC2C3(C)COC(c4c(F)cccc4F)OC3CCC2(C)C1C/C=C1/C(=O)OCC1O (configuration not stated) was tested, and the growth was -67.9% (active).
For COc1cccc(/C=N/NC(=O)c2ccc3nc(-c4ccc(Cl)cc4)[nH]c3c2)c1O, the growth was -87.4% (active).
